Source: PubChem BioAssay (National Center for Advancing Translational Sciences (NCATS))
HT1080-NT tox: kills 2HG-producing HT-1080-NT fibrosarcoma cells. HT-1080-NT fibrosarcoma viability, CellTiter-Glo ATP luminescence, 48 h. Potency, µM (top dose mostly 46.1 µM), for the others: at the top dose activity, negative = less viability, usual class: cytotoxic. 1.6% of 360,000 active. AID 686970;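 also: NT is the 2HG producing partner of a matched IDH1 knockdown line; 0% = DMSO-treated cells and -100% = media-only wells without cells; nearly all actives have a fitted effect of over 55% in size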
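Luminescent CellTiter-Glo readout after 48 hours of compound exposure at 37 degrees C defined viability of HT-1080-NT cells. Activity was normalized to DMSO wells and cell-free media wells; concentration-response curves were fitted and assigned curve classes.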
HT1080 IDH1KD tx: HT-1080 IDH1 knockdown cell toxicity (counter line) | HT-1080 IDH1 knockdown viability, ATP luminescence, 48 h | Potency, µM (highest dose often 46.1 µM), for inactives: at the highest dose activity, negative = toxicity, hits mostly cytotoxic | 2% of 360,000 active;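 also: 0% = DMSO wells and -100% = cell-free medium wells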
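CellTiter-Glo luminescence after 48 h compound exposure at 37 degrees C of IDH1-knockdown HT-1080 cells in 5% FBS RPMI. %Activity scaled between DMSO wells and cell-free media wells, with curves fitted and assigned curve classes.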
HepG2 viability: HepG2 cytotoxicity, counter-screen for TGF-b inhibitors | 0.76% of 410,000 active | HepG2 CAGA-GFP viability, ATP luminescence, 18 h | Potency, µM (series often up to 46.1 µM), without a hit: at the highest dose activity change, negative = cytotoxicity, most hits filed as cytotoxic
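HepG2 CAGA-GFP cells (1000/well, DMEM with 1% FBS) received compound, then TGF-beta at 500 pg/mL final, and were incubated 18 hours at 37 degrees C. Viability was read by CellTiter-Glo luminescence. Media-only wells were set as complete cell-killing and DMSO as no toxicity.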
TDP1 cell noCPT: qHTS for Inhibitors of human tyrosyl-DNA phosphodiesterase 1 (TDP1): qHTS in cells in absence of CPT; Potency, µM (titrated, usually from 46.2 µM), inactives show at the highest dose activity change, negative = growth inhibition, hits mostly inhibitors; DT40 Tdp1-/- hTDP1 cells, no CPT, ATP luminescence, 48 h; AID 686978, 2013; 15% of 420,000 active; also: % is scaled to controls: 0 for no effect and ±100 for the full control effect; nearly all actives have a fitted effect of over 55% in size
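Camptothecin absent (DMSO only). Human TDP1-complemented DT40 knockout cells, 400 cells/well, 37 °C for minimum 48 hr; ATP measured via CellTiter-Glo, 30 min dark incubation, luminescence.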
TGFb inhibitor: inhibitors of TGF-b signaling. HepG2 CAGA-GFP TGF-b/SMAD3 reporter, GFP fluorescence, 18 h; TGF-beta stimulated, 500 pg/mL final. Potency, µM (titrated, usually from 46.1 µM), inactives show at the top dose activity, negative = inhibition, usual class: inhibitors. 1.2% of 410,000 active. AID 588855; also: % is scaled to controls: 0 for no effect and ±100 for the full control effect; nearly all actives have a fitted effect of over 65% in size
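First, reporter cells (HEPG2 CAGA-GFP) rested 2 h at 37 degrees C. Next, compounds were pinned in and TGF-beta added to 500 pg/mL final. After 18 h, GFP was imaged per cell and summed per well.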
TDP1 cell CPT: growth inhibition of DT40 Tdp1-/-;hTDP1 cells with camptothecin (screen for TDP1 inhibitors); chicken DT40 Tdp1-/-;hTDP1 cells + 20 nM CPT, ATP luminescence, 48 h; Potency, µM (titrated, usually from 46.2 µM), for inactives: top-dose activity change, negative = growth inhibition, actives largely listed as inhibitors; 12% of 420,000 active; also: % is scaled to controls: 0 for no effect and ±100 for the full control effect; nearly all actives have a fitted effect of over 55% in size
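Chicken DT40 Tdp1-/- cells stably complemented with human TDP1 were seeded at 400 cells/well in medium containing 20 nM camptothecin, exposed to pin-transferred compounds, and grown at 37 °C for at least 48 hr. Viability was read as ATP luminescence.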
* marks the source's active call; other numbers are inactive results; ? = inconclusive; . = no result shown; ! = repeats disagree. An excerpt weighted towards active compounds, which were near 17% of everything screened. Calls follow the shape of the dose curve; as a rule, active = well fitted curve in the direction sought with a large enough effect; inconclusive = small, poorly fitted or top-dose-only effect, or another doubt; inactive = no such curve, though single readings can be large; an effect the other way counts as inactive or inconclusive. Potency is read from the fitted curve at half-maximal effect.

SMILES	HT1080-NT tox	HT1080 IDH1KD tx	HepG2 viability	TDP1 cell noCPT	TGFb inhibitor	TDP1 cell CPT
CCOc1cc(C(Nc2cc(C)ccn2)c2ccc3cccnc3c2O)ccc1OC (centres undefined)	.	.	-49%	?	0.79µM*	?
Cn1cc(S(=O)(=O)c2cccc(Cl)c2)c(=O)c2cc(F)c(N3CCN(c4ccccc4)CC3)cc21	.	.	3%	-13%	0%	4%
CSc1ccc(/C=N/NC(=O)CNc2cccc3ccccc23)cc1	-9%	-2%	-37%	6%	-5%	-3%
CCn1cc(C(=O)NCc2cccc(F)c2)c(=O)c2cc(F)c(N3CCN(C(=O)c4ccco4)CC3)cc21	13µM*	23µM*	1%	8.2µM*	1%	5.8µM*
CCNC(=S)N1CCN(c2nc(CC)nc3sc4c(c23)CCCC4)CC1	-8%	-11%	-15%	?	?	?
COc1ccccc1N1CCN(C(=O)CN(CCc2ccccc2)S(C)(=O)=O)CC1	4%	13%	-5%	10µM*	-28%	?
Cc1nccn1CCOc1ccc(Cl)cc1	3%	4%	-7%	-3%	-7%	23%
CCc1cc(C(=O)N2CCCC(C(=O)c3cccc4ccccc34)C2)n(C)n1 (centres undefined)	-5%	-18%	-24%	15µM*	-10%	?
COc1ccc(N(CC(=O)N2CCN(Cc3ccccc3)CC2)S(=O)(=O)c2ccccc2)cc1	4%	0%	-25%	?	0%	?
NS(=O)(=O)c1ccc(N2N=C(c3ccccc3)CC2c2ccccc2Cl)cc1 (centres undefined)	-27%	?	-84%	-23%	?	-8%
CCCN1CCc2c(sc(NC(=O)C3CCN(S(=O)(=O)c4cccs4)CC3)c2C(N)=O)C1	-6%	-4%	-17%	?	-6%	?
CCCC/C=C/[C@H](c1ccccc1)[C@H](CO)Cc1ccccc1	.	.	-25%	.	-24%	.
COc1ccc(-c2nnc(SCC(=O)Nc3ncc(C)s3)n2-c2ccccc2)cc1OC	?	?	-3%	23µM*	5%	21µM*
CCC(C)NC(=O)CCC(=O)Nc1ccc2nc(N3CC(C)CC(C)C3)cc(C)c2c1 (centres undefined)	0%	-8%	16%	16µM*	0%	-17%
COc1ccc(-c2csc(NC(=O)CCN3C(=O)C4CC=CCC4C3=O)n2)cc1OC (centres undefined)	0%	-4%	-31%	18µM*	1%	21µM*
CC1=C(C(=O)N2CCCCCC2)CC(CC(=O)NCCCCc2ccccc2)C(=O)N1Cc1ccccc1 (centres undefined)	0%	-9%	5%	21µM*	-22%	18µM*
Cn1cc(CCCC(=O)NCc2cccc(Br)c2)c2ccccc21	.	.	-24%	18µM*	?	?
CC(C)(C)c1ccc(Cn2ccc(-c3ccc4c(c3)OCO4)n2)cc1	0%	1%	-2%	?	-12%	?
CCc1nccn1CCC(=O)NC1CCCc2c1cnn2-c1ccc(F)cc1F (centres undefined)	0%	-4%	-14%	?	-9%	?
Cc1cccc(N2C(=O)C3CCCN3C2=S)c1 (centres undefined)	2%	-3%	2%	30%	-4%	-19%
CCOC(=O)C1=CCN(S(=O)(=O)c2ccccc2)C1c1ccc(C)cc1 (centres undefined)	1%	0%	-7%	-27%	-25%	-2%
O=[N+]([O-])c1cc2oc3c(c2c(C=NCc2ccccc2)c1O)CCCC3	-1%	-1%	28%	15µM*	18%	8.2µM*
C=CCNc1nc(C(=O)OC(C)C(=O)c2ccc(C)cc2)cs1 (centres undefined)	0%	-11%	0%	?	5%	-21%
COc1cc(/C=N/NC(=O)COc2ccc(C)cc2)ccc1OC(=O)c1cccs1	8%	5%	-31%	26µM*	-1%	?
